Screens (PubChem)
DRD3 antagonist = qHTS of D3 Dopamine Receptor Antagonist: qHTS; D3R cells, DiscoveRx beta-arrestin luminescence, antagonist mode; active compounds read low; max response, negative = inhibition, %; actives 2.5% (n = 360,000); AID 652054, 2013; in the data active = max response below about -50%; inconclusive = no clear call, values can overlap the other calls; also: % is scaled to controls: 0 for no effect and ±100 for the full control effect
Target sequence (P35462 whole entry, looked up): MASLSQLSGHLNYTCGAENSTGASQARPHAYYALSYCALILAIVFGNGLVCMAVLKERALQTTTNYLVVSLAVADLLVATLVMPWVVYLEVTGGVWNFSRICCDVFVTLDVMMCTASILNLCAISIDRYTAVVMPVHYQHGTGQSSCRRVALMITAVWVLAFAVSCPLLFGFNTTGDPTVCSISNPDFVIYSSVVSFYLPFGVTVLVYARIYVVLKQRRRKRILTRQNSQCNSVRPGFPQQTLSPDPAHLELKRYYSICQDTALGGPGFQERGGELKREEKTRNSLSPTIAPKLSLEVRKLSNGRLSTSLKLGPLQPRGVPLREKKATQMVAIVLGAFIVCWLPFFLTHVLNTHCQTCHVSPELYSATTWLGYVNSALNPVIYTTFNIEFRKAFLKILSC
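Cells expressing the human receptor were seeded at 1500 cells/well, incubated overnight at 37 degrees C in 5% CO2, then exposed to library compounds with dopamine controls for 90 minutes at 37 degrees C before luminescent detection.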
DT40 TDP1 CPT = qHTS for Inhibitors of human tyrosyl-DNA phosphodiesterase 1 (TDP1): qHTS in cells in presence of CPT | chicken DT40 Tdp1-/-;hTDP1 cells + 20 nM CPT, ATP luminescence, 48 h | Potency, µM (doses to about 46.2 µM), for inactives: top-dose activity change, negative = growth inhibition, most hits filed as inhibitors | actives 12% (n = 420,000) | AID 686979, 2013; also: potency is read from the fitted curve at half-maximal effect; % is scaled to controls: 0 for no effect and ±100 for the full control effect; nearly all actives have a fitted effect of over 55% in size
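Chicken DT40 Tdp1-/- cells stably complemented with human TDP1 were seeded at 400 cells/well in medium containing 20 nM camptothecin, exposed to pin-transferred compounds, and grown at 37 °C for at least 48 hr. Viability was read as ATP luminescence.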
DRD3 agonist = qHTS of D3 Dopamine Receptor Agonist: qHTS; max activation, %; D3R DiscoveRx beta-arrestin cells, luminescence, 90 min; D(3) dopamine receptor (Homo sapiens), P35462; AID 652048, 2013; actives 0.58% (n = 410,000); in the data active = max activation above about 30%; also: 0% is about no effect
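Agonist-mode cell screen: cells plated at 1500/well and incubated overnight at 37 °C, then exposed to library compounds for 90 min at 37 °C. Detection reagent was added for 30–60 min at room temperature, and luminescence was read.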
ClpP mod = qHTS Assay for Activators of ClpP. purified B. subtilis ClpP, FRET peptide cleavage, 20 min. Potency, µM (highest dose often 57.5 µM), inactives show top-dose activity change, negative = active. ATP-dependent Clp protease proteolytic subunit (Bacillus subtilis (strain 168)), P80244. actives 1.9% (n = 340,000); active = well fitted falling curve with a large enough effect; inconclusive = small, poorly fitted or top-dose-only effect; inactive = no such curve, though single readings can be large or run the other way; also: potency is read from the fitted curve at half-maximal effect; the source files actives as falling curves though it sought activators and does not explain the sign; nearly all actives have a fitted effect of over 65% in size
Target sequence (P80244 whole entry, looked up): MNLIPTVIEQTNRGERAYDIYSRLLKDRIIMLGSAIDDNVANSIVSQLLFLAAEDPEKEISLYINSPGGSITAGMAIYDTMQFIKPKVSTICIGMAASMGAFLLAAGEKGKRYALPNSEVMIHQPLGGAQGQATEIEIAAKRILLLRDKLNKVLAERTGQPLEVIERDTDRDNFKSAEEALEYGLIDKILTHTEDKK
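Buffer: 100 mM Tris/HCl pH8, 100 mM KCl, 0.05% low protease BSA, 2.5% glycerol, 0.01% Tween-20. ClpP 10 microg/mL final; 20 min RT; delta FRET normalized to ADEP and DMSO controls.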
TDP1 cell noCPT = qHTS for Inhibitors of human tyrosyl-DNA phosphodiesterase 1 (TDP1): qHTS in cells in absence of CPT; actives 15% (n = 420,000); DT40 Tdp1-/- hTDP1 cells, no CPT, ATP luminescence, 48 h; Potency, µM (series often up to 46.2 µM), inactives show at the top dose activity change, negative = growth inhibition, actives largely listed as inhibitors; also: potency is read from the fitted curve at half-maximal effect; % is scaled to controls: 0 for no effect and ±100 for the full control effect; nearly all actives have a fitted effect of over 55% in size
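Growth kinetics read by CellTiter-Glo luminescence after ≥48 hr at 37 °C. Cells: DT40 Tdp1-/- stably carrying human TDP1, 400 per well, compound exposure in the absence of CPT (DMSO vehicle).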
IL-1B inflam inh = qHTS for Inhibitors of Inflammasome Signaling: IL-1-beta AlphaLISA Primary Screen; actives 4.7% (n = 360,000); activity change, % at 57.5 µM; THP-1 LPS/ATP IL-1B secretion, AlphaLISA, 16 h; active compounds read low; in the data active = activity change below about -50%; inconclusive = mostly about -30% to -49%; also: % is scaled to controls: 0 for no effect and ±100 for the full control effect
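THP-1 cells pretreated 1 hr with compounds (up to 57.5 uM final), then stimulated with LPS (250 ng/mL final) plus ATP (1.25 mM final); secreted IL-1B measured by AlphaLISA after 16 hr, decreased signal indicating inhibition.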
Starred values were filed as active, the others as inactive; ? = inconclusive; / = no result given; [ ] = another dose, or the depositor's remark. Shown are actives, neighbours in structure and some others; about 21% of the full set was active somewhere. Unless noted, calls follow the shape of the dose curve; as a rule, active = well fitted inhibition curve with a large enough effect; inconclusive = small, poorly fitted or top-dose-only effect; inactive = flat fitted curve, though single readings scatter.

SMILES | DRD3 antagonist | DT40 TDP1 CPT | DRD3 agonist | ClpP mod | TDP1 cell noCPT | IL-1B inflam inh
CC(O)C(=O)O (stereo not drawn) | / | 0% | -14 | / | -11% | /
Cc1cc(Cl)cc2c1NC(=O)[C@]21[C@@H]2C(=O)N(Cc3ccccc3)C(=O)[C@@H]2[C@@H]2CCCN21 | 6 | -24% | 0 | 6% | ? | -10
NS(=O)(=O)c1cccc(NC(=O)COC(=O)CCC2CCCC2)c1 | 7 | 16% | -4 | -3% | 3% | -3
CCCOCc1cc(CN2CCN(c3cccc(Cl)c3)CC2)c(O)c2ncccc12 | / | 5.8µM* | -16 | -1% | 5.2µM* | /
Cc1c(CN2CCOc3c(cc(-c4ncc(C(F)(F)F)cc4Cl)cc3OCC3CCCO3)C2)cnn1C (stereo not drawn) | / | 17%[9.04 µM] | / | / | -12% | /
CN1CCN(/N=C/c2ccc(-c3ccccc3)cc2)CC1 | -21 | ? | -14 | / | ? | -55*
Cc1cccc(C(=O)NCC(=O)N2CC=C(c3ccccc3)CC2)c1 | -2 | ? | 0 | 1% | ? | 15
COc1ccc(-c2nc3ccccc3c(=O)[nH]2)cc1 | 13 | -21% | 4 | / | -20% | 18
O=C(NCC1CCCO1)c1ccc(COc2ccccc2)o1 (stereo not drawn) | -13 | 1% | 3 | -2% | -27% | 0
N#CC1(c2ccc(NC(=O)c3ccccc3F)cc2)CCCC1 | -29 | ? | -15 | -1% | ? | -69*
COc1ccc(NS(=O)(=O)c2cccc(C(=O)NNC(=O)c3ccc(Br)o3)c2)cc1 | 11 | -53% | 3 | / | 5.8µM* | -13
C=CCNC(=O)c1cc2c(=O)n3ccccc3nc2s1 | -7 | 1% | -5 | 3% | 3% | -7
COc1ccc(-c2cc(=O)oc3cc(OC(=O)C4CCCCC4)ccc23)cc1 | 28 | ? | 2 | -14% | 18µM* | -25
COc1ccccc1OCc1ccc(C(=O)Nc2ccc(Cl)cn2)o1 | 0 | 10% | 6 | / | -11% | 0
COc1ccc(C)cc1NC(=O)CCCN1C(=O)C(c2ccccc2)Oc2cccnc21 (stereo not drawn) | -3 | ? | 0 | -1% | ? | -17
COc1ccc(/C=N\NC(=O)c2ccccc2OC)cc1COc1ccccc1C | 36 | 16µM* | 21 | ? | ? | -19
Cc1ccc(CNC(=O)C(=O)NCC(c2ccc3c(c2)OCO3)N2CCOCC2)cc1 (stereo not drawn) | / | 2% | -1 | -3% | -25% | /
CN(C)S(=O)(=O)c1ccc(NC(=O)CSc2nc3ccccc3n2-c2ccccc2)cc1 | -4 | ? | -6 | -2% | 21µM* | -6
CN(C)CCNC(=O)c1ccc2c(=O)n(Cc3ccc(Cl)cc3)c(=S)[nH]c2c1 | -58* | 21µM* | 1 | / | 29µM* | -63*
ClCc1nc2ccccc2c2ccccc12 | 4 | 4.1µM* | -6 | / | 2.6µM* | -8
O=C(Nc1ccc(-n2cccn2)cc1)C1CCN(Cc2ccccn2)CC1 | 0 | 0% | -14 | 1% | -1% | ?
O=C(NCc1ccccn1)c1ccc(Cn2c(=S)[nH]c3ccc(Br)cc3c2=O)cc1 | -16 | ? | -3 | -2% | 6.5µM* | 12
CC1(C)C(=O)OC(C(=O)c2ccc(C(C)(C)C)cc2)C(C)(C)C1=O (stereo not drawn) | 13 | -22% | 2 | 32µM* | ? | 19
CCOC(=O)C1Nc2c(cc(C(F)(F)F)cc2[N+](=O)[O-])C2c3ccccc3CC12 (stereo not drawn) | 24 | 18µM* | -5 | -4% | ? | 12
COc1ccc(Br)cc1CNC(=O)CCc1nc(-c2ccccc2F)no1 | 0 | 16µM* | 2 | -8% | ? | -1
SMILES | DRD3 antagonist | DT40 TDP1 CPT | DRD3 agonist | ClpP mod | TDP1 cell noCPT | IL-1B inflam inh
COc1ccc(OC)c(CC(=O)NC(c2ccccc2)c2ccccc2)c1 | 3 | -12% | 0 | / | -27% | 23
COCCCn1c(-c2cccc(Cl)c2)nc2c1c(=O)[nH]c(=O)n2Cc1ccccc1 | -10 | ? | 11 | / | 7.3µM* | 12
O=C(CCC(=O)NC1CCCCC1)Nc1cccnc1 | 13 | -8% | 3 | 0% | 5% | 0
CC(C)[N+](C)(C)CC(O)COc1cccc2ccccc12 (stereo not drawn) | / | 9% | -11 | / | -22% | /
OC1(c2cccnc2)CCN(Cc2ccc3c(c2)CN(Cc2cc4ccccc4s2)CCO3)CC1 | / | -2%[9.04 µM] | / | / | 16µM* | /
Cc1ccc(-n2ncc(C(=O)Nc3cc(Cl)ccc3C)c2C2CCNCC2)cc1C | 12 | 16µM* | 8 | -1% | 23µM* | -30
CC(=O)NS(=O)(=O)c1ccc(N=c2ssc3c2-c2cc(C)c(C)cc2NC3(C)C)cc1 | ? | -20% | -11 | -1% | ? | ?
COc1cc(/C=N/Nc2snc(SC)c2C#N)cc(OC)c1OC | 26 | ? | 28 | 12% | 1.8µM* | -21
Cc1ccc(OCCCCN2CCC(C)CC2)cc1 | ? | 3% | -39 | 1% | -17% | -2
COc1ccc(-c2cc(C(=O)NCCCN3CCOCC3)c3cc(C(C)C)ccc3n2)cc1 | 5 | ? | -5 | 3% | ? | ?
Cc1ccc(-c2nnc(SCC(=O)NC(C)(C)C)nc2-c2ccc(C)cc2)cc1 | / | 29µM* | -1 | 1% | ? | /
CCOC(=O)CSc1nc(-c2ccc(C)cc2C)cc(-c2ccccc2)c1C#N | / | 4% | 3 | -7% | 2% | /
O=c1cc(N2CCN(c3cccc(Cl)c3)CC2)[nH]c(=O)n1C1CCCCC1 | 12 | ? | 7 | 0% | 1.6µM* | 6
O=C(NCc1ccccc1)C1CCN(S(=O)(=O)c2ccc(N3CCCC3=O)cc2)CC1 | 5 | -20% | -11 | / | 21µM* | -21
CN(C)c1ccnc2sc(C(N)=O)c(N)c12 | 10 | 1.6µM* | 7 | -2% | ? | -66*
O=C(CSc1nc2ncccc2[nH]1)NCCc1ccccc1 | 7 | 1% | 4 | -8% | 6% | -10
